Assay [1] can be described thus: qHTS assay to identify small molecule agonists of the hypoxia (HIF-1) signaling pathway - cell viability counter screen (AID 1224844; calls by dose curve; also: nearly all actives have a fitted effect of over 50% in size; also: potency is read from the fitted curve at half-maximal effect). A digest of the protocol:
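HRE-bla ME-180 cells in medium with 0.5% dialyzed FBS were preincubated 5 hrs at 37C, exposed to compounds for 17 hrs, then viability was read as CellTiter-Glo luminescence after 30 min at room temperature, in the reporter wells.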
Background: In qHTS, concentration-response curves come from the screen itself.

A short description of assay [2]: qHTS assay to identify small molecule agonists of the hypoxia (HIF-1) signaling pathway (AID 1224846; active = well fitted activation curve with a large enough effect in the signal ratio in the repeat runs, not every such curve was filed as active; the % refers to the signal ratio). A digest of the protocol:
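HRE-bla ME-180 cells (beta-lactamase reporter under hypoxia response element) were plated at 2,000 cells/well in medium with 0.5% dialyzed FBS, rested 5 hrs, then given compounds in DMSO for 17 hrs at 37C, 5% CO2. Reporter induction was read with CCF4-AM FRET substrate.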

The nature of assay [3]: qHTS assay to identify small molecule agonists of H2AX - cell viability counter screen (AID 1224847; calls by dose curve; also: nearly all actives have a fitted effect of over 30% in size; also: potency is read from the fitted curve at half-maximal effect). A digest of the protocol:
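Counter-screen for viability: CellTiter-Glo ATP luminescence read after 3 h compound treatment (15-point titration, 0.76% DMSO final) of CHO-K1 cells at 37C, with 30 min room-temperature reagent incubation.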

Assay [4] is described as follows: qHTS assay to identify small molecule antagonists of the estrogen related receptor (ERR) signaling pathway from Tox21 library (AID 1224848). Also: nearly all actives have a fitted effect of over 50% in size. Also: potency is read from the fitted curve at half-maximal effect. A digest of the protocol:
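Antagonist-mode screen of the Tox21 10K library in an NTP-provided ERR reporter cell line; 18 h compound exposure at 37 C, luminescence measured with ONE-Glo.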

Assay [5] is described as follows: qHTS assay to identify small molecule agonists of the estrogen related receptor (ERR) signaling pathway from Tox21 library (AID 1224849; calls by dose curve; also: nearly all actives have a fitted effect of over 15% in size). The conditions noted are these: ERR reporter cell line, ONE-Glo luciferase, 18 h. The method, boiled down:
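ERR reporter cell line (NTP) seeded, rested 6 h at 37 C/5% CO2, then pinned with Tox21 compounds in DMSO. After 18 h at 37 C, ONE-Glo luciferase luminescence was read following 30 min at room temperature.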

Assay [6] can be described thus: qHTS RealTime-Glo MT Cell Viability Assay in HepG2 cells - 24 hour (AID 1224867). Also: nearly all actives have a fitted effect of over 50% in size. Also: potency is read from the fitted curve at half-maximal effect. A digest of the protocol:
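Cells + NanoLuc/prosubstrate dispensed (600 cells/well) → 5 h at 37 C/5% CO2 → compounds in DMSO transferred → 40 h incubation at 37 C, luminescence read at 0, 8, 16, 24, 32, 40 h.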

Assay [7] is described as follows: A CellTox Green Cytotoxicity Assay to monitor cytotoxicity in HEK293 cells - 0 hour (AID 1224869). Also: nearly all actives have a fitted effect of over 50% in size. Also: potency is read from the fitted curve at half-maximal effect. The method, boiled down: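 HEK293 cells premixed with CellTox Green dye were seeded at 600 cells/well and left 5 h at 37 C/5% CO2 before pin transfer of 23 nL compound in DMSO. Fluorescence from dye bound to dead-cell DNA was read during 40 h treatment.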
Assay [8] in a line: qHTS RealTime-Glo MT Cell Viability Assay in HepG2 cells - 40 hour (AID 1224870). Also: nearly all actives have a fitted effect of over 50% in size. Also: potency is read from the fitted curve at half-maximal effect. A digest of the protocol: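 Real-time viability: cells seeded at 600 per well together with NanoLuc and cell-permeant prosubstrate, compounds added after 5 h incubation. Luminescence tracked at 0, 8, 16, 24, 32 and 40 h of exposure.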
The nature of assay [9]: qHTS RealTime-Glo MT Cell Viability Assay in HEK293 cells - 32 hour (AID 1224868). Also: nearly all actives have a fitted effect of over 50% in size. Also: potency is read from the fitted curve at half-maximal effect. A digest of the protocol:
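Tox21 10K qHTS, HEK293, 600 cells/well, RealTime-Glo reagent co-dispensed with cells; 5 h preincubation, compound by pintool, 37 C, luminescence at 0–40 h.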

Structures are written as SMILES. Values joined by “and” are separate entries in the source; they are usually repeats but may differ in a detail not shown here. Equal entries are not always repeated. Results filed as inconclusive are left out. Some structures have more than one record in an assay (separate samples or runs), and their calls can disagree. Active and inactive are the calls of the source. Unless noted, calls follow the shape of the dose curve; as a rule, active = well fitted curve in the direction sought with a large enough effect in the repeat runs; inconclusive = weak or mixed curves; inactive = no such curve, though single readings can be large; an effect the other way counts as inactive or inconclusive.
% is scaled to controls: 0 for no effect and ±100 for the full control effect.

As for `[Cl][Pt-2]([Cl])([Cl])[Cl]`, the Potency entry in [1], in assay [2], in [3], in [4], in assay [6] and in [7] was “inactive” in each case. The activity change, positive = activation in assay [5] (at 92.4 µM (top of the series)) was -8.8% (inactive).

On to `O=C(O)c1cc(N=Nc2ccc([N+](=O)[O-])cc2)ccc1O`, for which the Potency result in assay [1], in [3], in [4], in [6], in assay [7] and in assay [8] was “inactive” throughout. In [5] (at 92.4 µM (top of the series)), the activity change, positive = activation was 93.2% (active).

On to `O=C1c2ccccc2C(=O)N1SC1CCCCC1`, for which the Potency in assay [1] is 54.9 µM (active); in assay [3], 89.7 µM (active) and 89.8 µM (active); in assay [6], 38.9 µM (active); in [8] it was “inactive and 43.6 µM (active)”. The Potency entry in [7] was “inactive”.

In the case of `CC(C)=CCNc1ncnc2c1ncn2[C@@H]1O[C@H](CO)[C@@H](O)[C@H]1O`, the values for the Potency in [1], in assay [3] and in assay [4] were 8.49 µM (active), 1.96 µM (active) and 10.6 µM (active), respectively. For the same compound, the activity change, positive = activation in assay [5] (at 42.5 µM (top of the series)) is -51% (inactive). In addition, the Potency entry in assay [6], in assay [7] and in [8] was “inactive” in each case.

`CC1(C)CCC[C@]2(C)[C@H]3CC(=O)O[C@]3(C)CC[C@@H]12`: the Potency result in assay [1], in [2], in assay [6], in assay [9], in assay [7] and in [8] was “inactive” in each case.

Take `CN1CCC[C@@H]1CCO[C@](C)(c1ccccc1)c1ccc(Cl)cc1`: the Potency is 21.3 µM (active) in assay [1], 23.9 µM (active) in [6], 19 µM (active) in assay [9] and 23.9 µM (active) in assay [8]. For the same compound, the activity change, positive = activation in assay [5] (at 42.5 µM (top of the series)) was -35.9% (inactive). Besides, the Potency result in assay [7] is “inactive”.

As for `O=C1OC2(c3ccc(O)cc3Oc3cc(O)ccc32)c2ccc(N=C=S)cc21`, the Potency result in assay [1], in assay [3], in assay [4] and in [8] was “inactive” throughout. The activity change, positive = activation in assay [5] (at 92.4 µM (top of the series)) is 3.25% (inactive). Besides, the Potency in assay [7] is 22.3 µM (active).

Take `COc1ccc2cc1Oc1ccc(cc1)C[C@H]1c3c(cc4c(c3Oc3cc5c(cc3OC)CCN(C)[C@@H]5C2)OCO4)CCN1C`: the Potency entry in assay [1] and in [7] was “inactive” each time. Moreover, the results for the Potency in assay [4], in assay [6] and in assay [8] were 29.8 µM (active), 23.9 µM (active) and 23.9 µM (active), respectively. The activity change, positive = activation in assay [5] (at 42.5 µM (top of the series)) was -56.4% (inactive).

As for `CC(C)(C)c1ccc(C(O)CCCN2CCC(C(O)(c3ccccc3)c3ccccc3)CC2)cc1` (stereo unspecified), the Potency in assay [1] was 21.3 µM (active); in assay [3] it was 34.8 µM (active); in assay [6], 6.01 µM (active); in assay [9] it was 4.77 µM (active); in [8], 4.77 µM (active).

Turning to `Cc1ccc(N/N=c2\c(=O)cc/c(=N\Nc3ccc(S(=O)(=O)O)cc3)c2=O)c(C)c1`, the Potency result in [1], in assay [2], in assay [4], in assay [6], in [9] and in assay [7] was “inactive” in each case. Also, the Potency result in [8] was “inactive”. Moreover, in assay [5] (at 92.4 µM (top of the series)), the activity change, positive = activation was -2.81% (inactive).

As for `C=CC(=O)OCCOC(=O)C=C`, the figures for the Potency in assay [1] and in assay [9] were 24.5 µM (active) and 43.6 µM (active), respectively. Besides, the Potency entry in [3], in [6], in assay [7] and in [8] was “inactive” in each case.

Turning to `C#C[C@]1(OC(C)=O)CC[C@H]2[C@@H]3CCC4=C[C@@H](OC(C)=O)CC[C@@H]4[C@H]3CC[C@@]21C`, the Potency result in [1], in assay [2], in assay [6], in [7] and in assay [8] was “inactive” in each case. The Potency in assay [4] was 23.7 µM (active). The activity change, positive = activation in assay [5] (at 42.5 µM (top of the series)) is -53.5% (inactive).

For `CN(C)c1ccc(C(=C2C=CC(=[N+](C)C)C=C2)c2ccc(N(C)C)cc2)cc1`, the Potency is 19.4 µM (active) and 54.9 µM (active) in assay [1]; 3.17 µM (active) and 12.7 µM (active) and 13.9 µM (active) in [3]; 24.4 µM (active) and 24.5 µM (active) and 10.7 µM (active) in assay [6]; 2.74 µM (active) and 6.92 µM (active) and 2.39 µM (active) in assay [9]. Further, the Potency result in assay [7] was “inactive”.

For the compound `Clc1nnc(Cl)c2ccccc12`, the Potency result in assay [1], in [2], in assay [3], in [6], in [9] and in assay [7] was “inactive” throughout. Besides, the Potency entry in [8] was “inactive”.

Regarding `CC(C)NC[C@@H](O)COc1ccc(CC(N)=O)cc1`, the Potency result in assay [1], in assay [3], in [6], in [9] and in assay [8] was “inactive” each time.

For `O=C(c1ccc(O)c(O)c1)c1ccc(O)cc1O`, the Potency entry in [1], in [3], in assay [6], in assay [7] and in assay [8] was “inactive” each time. Moreover, the Potency in assay [4] was 54.4 µM (active); in assay [9] it was 27.5 µM (active). Further, the activity change, positive = activation in assay [5] (at 92.4 µM (top of the series)) is -38% (inactive).

Source of the values: PubChem BioAssay (Tox21).
